Laboratory results: the supplement of paper PMC8728848
Only a selection was taken, and the strongest signals are over-represented in it overall.

Assays:
Assay in all cases: glycan array binding signal (z-score within array); higher = stronger binding
Conditions in all cases: glycan notation: IUPAC condensed, linker removed
Fuc(a1-2)Gal = target: Fuc(a1-2)Gal
Method in brief: (§1)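 From the Consortium for Functional Glycomics database, 3228 arrays were curated, keeping only those whose protein sequence was available. Binding is given as a within-array Z-score averaged across arrays sharing a protein sequence and across linkers. Negative Z-scores can be read as non-binding.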

[1] = target: Fuc(a1-2)Gal(b1-3)GalNAc(a1-3)[Fuc(a1-2)]Gal(b1-4)Glc
Method in brief: as §1

[2] = target: Fuc(a1-2)Gal(b1-3)GalNAc(b1-3)Gal(a1-4)Gal(b1-4)Glc
Method in brief: as §1

[3] = target: Fuc(a1-2)Gal(b1-3)GlcNAc6S
Method in brief: as §1

[4] = target: Fuc(a1-2)Gal(b1-3)[Fuc(a1-4)]GlcNAc(b1-2)Man(a1-3)[Fuc(a1-2)Gal(b1-3)[Fuc(a1-4)]GlcNAc(b1-2)Man(a1-6)]Man(b1-4)GlcNAc(b1-4)[Fuc(a1-6)]GlcNAc(b1-4)[Fuc(a1-6)]GlcNAc
Method in brief: as §1

[5] = target: Fuc(a1-2)Gal(b1-4)GlcNAc(b1-3)Gal(b1-4)GlcNAc
Method in brief: as §1

[6] = target: Fuc(a1-2)Gal(b1-4)GlcNAc(b1-6)GalNAc
Method in brief: as §1

[7] = target: Fuc(a1-2)Gal(b1-4)[Fuc(a1-3)]GlcNAc(b1-3)[Neu5Ac(a2-6)Gal(b1-4)GlcNAc(b1-6)]Gal(b1-4)Glc
Method in brief: as §1

Fuc(a1-2)Gal6S(b1-4)Glc = target: Fuc(a1-2)Gal6S(b1-4)Glc
Method in brief: as §1

[8] = target: Fuc(a1-2)Gal6S(b1-4)Glc6S
Method in brief: as §1

Fuc(a1-2)[Gal(a1-3)]Gal = target: Fuc(a1-2)[Gal(a1-3)]Gal
Method in brief: as §1

[9] = target: Fuc(a1-2)[Gal(a1-3)]Gal(b1-3)GlcNAc(b1-2)Man(a1-3)[Fuc(a1-2)[Gal(a1-3)]Gal(b1-3)GlcNAc(b1-2)Man(a1-6)]Man(b1-4)GlcNAc(b1-4)GlcNAc
Method in brief: as §1

[10] = target: Fuc(a1-2)[Gal(a1-3)]Gal(b1-4)Glc
Method in brief: as §1

[11] = target: Fuc(a1-2)[GalNAc(a1-3)]Gal(b1-3)GlcNAc(b1-6)GalNAc
Method in brief: as §1

[12] = target: Fuc(a1-2)[GalNAc(a1-3)]Gal(b1-4)GlcNAc(b1-6)GalNAc
Method in brief: as §1

[13] = target: Fuc(a1-2)[GalNAc(a1-4)]Gal(b1-4)GlcNAc
Method in brief: as §1

[14] = target: Fuc(a1-2)[GalNAc(b1-3)]Gal
Method in brief: as §1

[15] = target: Fuc(a1-3)[Gal(b1-4)]GlcNAc(b1-6)[Gal(b1-3)GlcNAc(b1-3)]Gal(b1-4)Glc
Method in brief: as §1

Gal(a1-2)Gal = target: Gal(a1-2)Gal
Method in brief: as §1

[16] = target: Gal(a1-3)Gal(b1-4)GlcNAc(b1-2)Man
Method in brief: as §1

[17] = target: Gal(a1-3)Gal(b1-4)GlcNAc(b1-6)GalNAc
Method in brief: as §1

Gal(a1-4)Gal(b1-4)GlcNAc = target: Gal(a1-4)Gal(b1-4)GlcNAc
Method in brief: as §1

Gal(b1-3)Gal(b1-4)GlcNAc = target: Gal(b1-3)Gal(b1-4)GlcNAc
Method in brief: as §1

Gal(b1-3)GalNAc = target: Gal(b1-3)GalNAc
Method in brief: as §1

[18] = target: Gal(b1-3)GlcNAc(a1-3)Gal(b1-4)GlcNAc
Method in brief: as §1

[19] = target: Gal(b1-3)GlcNAc(b1-3)Gal(b1-4)GlcNAc(b1-2)[Gal(b1-3)GlcNAc(b1-3)Gal(b1-4)GlcNAc(b1-6)]Man(a1-6)[Gal(b1-3)GlcNAc(b1-3)Gal(b1-4)GlcNAc(b1-2)Man(a1-3)]Man(b1-4)GlcNAc(b1-4)[Fuc(a1-6)]GlcNAc
Method in brief: as §1

[20] = target: Gal(b1-3)GlcNAc(b1-6)GalNAc
Method in brief: as §1

Gal(b1-3)GlcNAc6S = target: Gal(b1-3)GlcNAc6S
Method in brief: as §1

Gal(b1-4)GlcNAc = target: Gal(b1-4)GlcNAc
Method in brief: as §1

[21] = target: Gal(b1-4)GlcNAc(b1-3)Gal(b1-3)GalNAc
Method in brief: as §1

B1: MGL (Homo sapiens), Q8IUN9 (protein)
chain: MTRTYENFQYLENKVKVQGFKNGPLPLQSLLQRLCSGPCHLLLSLGLGLLLLVIICVVGFQNSKFQRDLVTLRTDFSNFTSNTVAEIQALTSQGSSLEETIASLKAEVEGFKQERQAGVSELQEHTTQKAHLGHCPHCPSVCVPVHSEMLLRVQQLVQDLKKLTCQVATLNNNASTEGTCCPVNWVEHQDSCYWFSHSGMSWAEAEKYCQLKNAHLVVINSREEQNFVQKYLGSAYTWMGLSDPEGAWKWVDGTDYATGFQNWKPGQPDDWQGHGLGGGEDCAHFHPDGRWNDDVCQRPYHWVCEAGLGQTSQESH
**Q.** Which results are given for B1?
**A.** glycan array binding signal (z-score) (Fuc(a1-2)Gal): -0.232; glycan array binding signal (z-score) [1]: -0.246; glycan array binding signal (z-score) [2]: -0.242; glycan array binding signal (z-score) [3]: -0.178; glycan array binding signal (z-score) [4]: -0.238; glycan array binding signal (z-score) [5]: -0.247; glycan array binding signal (z-score) [6]: 3.85; glycan array binding signal (z-score) [7]: -0.247; glycan array binding signal (z-score) (Fuc(a1-2)Gal6S(b1-4)Glc): -0.242; glycan array binding signal (z-score) [8]: -0.254; glycan array binding signal (z-score) (Fuc(a1-2)[Gal(a1-3)]Gal): -0.241; glycan array binding signal (z-score) [9]: -0.249; glycan array binding signal (z-score) [10]: -0.237; glycan array binding signal (z-score) [11]: 3.6; glycan array binding signal (z-score) [12]: 4.98; glycan array binding signal (z-score) [13]: 3.39; glycan array binding signal (z-score) [14]: 4.3; glycan array binding signal (z-score) [15]: -0.251; glycan array binding signal (z-score) (Gal(a1-2)Gal): -0.25; glycan array binding signal (z-score) [16]: -0.252; glycan array binding signal (z-score) [17]: 3.79; glycan array binding signal (z-score) (Gal(a1-4)Gal(b1-4)GlcNAc): -0.232; glycan array binding signal (z-score) (Gal(b1-3)Gal(b1-4)GlcNAc): -0.245; glycan array binding signal (z-score) (Gal(b1-3)GalNAc): -0.242; glycan array binding signal (z-score) [18]: -0.245; glycan array binding signal (z-score) [19]: -0.049; glycan array binding signal (z-score) [20]: 3.24; glycan array binding signal (z-score) (Gal(b1-3)GlcNAc6S): -0.249; glycan array binding signal (z-score) (Gal(b1-4)GlcNAc): -0.243; glycan array binding signal (z-score) [21]: -0.27
